Data taken from PubChem BioAssay AID1159580 (chemical genetic matrix, 2015).
The whole screen tested about 5,500 compounds, of which about 2,000 (36%) were called active. Not shown: some 18% with an inconclusive outcome. No stated cut-off is given here; in the data, active means normalized growth mostly below about 0.91 (no sharp cut-off); inconclusive means no clear call, values can overlap the other calls; inactive means mostly above about 0.92. The list shows a part of the results.

Experiment: chemical genetic growth profiling, strain panel (AID 1159580);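 further: tested at 20 µM; growth read once vehicle control cultures reached saturation at 30 °C; 1 = growth at the plate median or of vehicle wells; lower values mean less growth of the strain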
Details: S. cerevisiae deletion strains, growth OD

Measured: normalized growth

COC(=O)[C@H](Cc1ccccc1)NC(=O)/C(=C1\OC(=O)C(c2ccccc2)=C1O)c1ccccc1
inactive: locus YHR030C, strain SLT2, active compounds read low 1.05 | locus YHR079C, strain IRE1, active compounds read low 1.06 | locus YJL095W, strain BCK1, active compounds read low 0.998 | locus YJR066W, strain TOR1, active compounds read low 0.992 | locus YLR113W, strain HOG1, active compounds read low 0.961 | locus YNL183C, strain NPR1, active compounds read low 0.98 | locus YOR231W, strain MKK1, active compounds read low 1.04 | locus YPL256C, strain CLN2, active compounds read low 1.05
